Screens deposited in PubChem by National Center for Advancing Translational Sciences (NCATS).
KDM5B inh: KDM5B demethylase inhibition; Q9UGL1; KDM5B demethylase, FDH-coupled NADH fluorescence (FDH is formaldehyde dehydrogenase); Potency, µM (doses to about 57.7 µM), most hits filed as inhibitors; hit rate 2.6% among 220,000; active = well fitted inhibition curve with a large enough effect; also: nearly all actives have a fitted effect of over 70% in size
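Compound dilutions met 200 nM (final) KDM5BΔAP for 10 min at room temperature before substrate addition. The substrate mix held 12.5 µM H3K4me3 with cofactors 25 µM α-ketoglutarate and 50 µM Fe²⁺. NADH signal gain over 30 min defined activity.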
Hits are given with their value; - = inactive. This is one part of a sample in which hits are shown more often than they occur.

SMILES | KDM5B inh
OCCc1cn[nH]c1 | -
Cc1cc(C(=O)N2CCN(c3ncccn3)CC2)c2c(C)nn(C)c2n1 | -
CC(C)C(=O)N1Cc2ccccc2CC2(CCN(CC3CCNC3)C2)C1 (stereo unspecified) | -
Cn1ncc2c(C(=O)N3CCCC3)cc(-c3ccc([S+](C)(=O)[O-])cc3)nc21 | 89µM
C/C=C/C=C/C(=O)NCc1cccc(OC)c1 | -
Cn1nc(OC(C)(C)C(=O)NCCOc2ccccc2)c2cc(CN3CCCC3)ccc21 | 39.8µM
CN(CC(=O)Nc1ccc(F)cc1)Cc1cnn(-c2ccccc2)c1 | -
Cc1ccc(-c2ccc3nnc(CNC(=O)c4cccnc4)n3n2)cc1 | 31.6µM
CCc1ccc(C2C=C(c3ccccc3)Nc3nnnn32)cc1 (stereo unspecified) | -
CCc1ccc(NC(=O)C2CCN(c3ncnc4c3sc3ncccc34)CC2)cc1 | -
COC(=O)CCNC(=O)N1CCc2[nH]cnc2C1c1ccc(OC)cc1F (stereo unspecified) | -
COc1ccc(NC(=O)c2c(C)oc3ccn(Cc4cccc(F)c4)c(=O)c23)cc1F | -
COc1ccc(OC)c(CN2CCCn3nc(C)c(-c4cccnc4N4CCOCC4)c32)c1 | 13µM
COc1ccc(-c2nc(Cn3c(-c4ccc(Cl)cc4)nc(C)c(CCO)c3=O)c(C)o2)cc1 | -
COc1cc(-c2nc3c(c(=O)[nH]c(=O)n3Cc3ccccc3)n2C)ccc1OCc1ccccc1 | -
Cn1cc(C(NC(=O)c2cnc(N)nc2-c2ccccc2)C2CC(O)C2)cn1 (stereo unspecified) | -
Cn1nc2n(c1=O)CCN(C(=O)c1cccc(C#N)c1)CC2 | -
O=C(NCc1ccc2c(c1)OCO2)c1nc(-c2cc(Cl)cc(Cl)c2)c2ccccn12 | 14µM
COCc1oc2c(cc(NS(=O)(=O)c3ccc(C)cc3)c3ccccc32)c1C(=O)OC | -
CCc1noc(-c2cccn3c(CNC(=O)c4ccc5ccccc5n4)nnc23)n1 | 20µM
COc1cc(C(=O)N2CCC(N3CCCCC3)CC2)cc(OC)c1C | -
Cc1cc(C)c2c(C)c(C(=O)Nc3cccc4cccnc34)oc2c1 | -
Cc1cccc(C(=O)NCc2nnc3c(-c4nc(C(C)C)no4)cccn23)c1 | 28µM
Cc1cc(SCc2cc(Cl)c3c(c2)OCCCO3)nc(C)n1 | -
CC1CCCN(CCNC2CCCC2)C1 (stereo unspecified) | -
SMILES | KDM5B inh
N#Cc1ccc(Oc2cccc(-c3cnc4ccccc4n3)c2)cc1C#N | -
COc1ccc(-n2nc3n(c2=O)CCN(Cc2ccccc2)C3)cc1 | -
CCN1CC(c2ccccc2)CC2(CCN(C(=O)c3ccn(CC)n3)CC2)C1 (stereo unspecified) | -
CCCNc1c(NC(=O)c2cccc(OC)c2)c(=O)oc2ccccc12 | -
O=C(Cn1nc2c(cc1=O)CCCCC2)NC1CCCc2c1[nH]c1c(Cl)cccc21 (stereo unspecified) | -
COC(=O)c1ccc(C2C(C(=O)c3ccco3)=C(O)C(=O)N2CCc2ccccc2)cc1 (stereo unspecified) | -
O=C(NCc1ccc(Cl)cc1)c1cnc2sc(N3CCCCCC3)nn2c1=O | -
O=C(NCc1nnc2cc(-c3nc(C4CC4)no3)ccn12)c1cccc(Cl)c1 | 14µM
Cc1ccc(C(=O)Nc2cccc3ncccc23)cc1 | -
O=C(NCc1ccccc1Cn1cccn1)c1cn[nH]c1-c1ccc(F)cc1 | -
CCCOc1ccc(-c2cc(C(=O)O)c3cccc(C)c3n2)cc1 | -
Cc1ccc(C(NC(=O)Cc2n[nH]c(=O)c3ccccc23)c2ccccc2)cc1 (stereo unspecified) | -
O=C(Nc1ccc(Oc2ccccc2)cc1)c1ccoc1 | -
O=C(NC[C@H]1O[C@@H](CC(=O)N2CCN(c3ccc(F)cc3)CC2)[C@H](O)[C@@H]1O)c1ccccc1 | -
CCCN1CCN(c2ncnc3sc(C(=O)Nc4c(C)cc(C)cc4C)c(C)c23)CC1 | -
Cc1ccc(CCC(=O)NCCCN2CCCC2)cc1 | -
O=C(c1cccs1)N(Cc1cccs1)C1CC1 | -
COc1ccc(-c2nc3c(C)cccc3cc2CN2CCC[C@H]2CO)cc1OC | 25µM
CC(C)c1nnc(NC(=O)Cn2ccc3ccc(F)cc32)s1 | -
CC(C)c1nc2c(c(-c3ccc(O)cc3)n1)CCN(C(=O)c1cccc(Cl)c1)CC2 | -
CNc1c(NC(=O)c2cc(OC)c(OC)c(OC)c2)c(=O)oc2ccccc12 | -
Cc1c(C)c2ccc(OCC(=O)Nc3ccc4c(c3)OCCO4)cc2oc1=O | -
Cc1[nH]c2c(C(=O)N3CCC(C)CC3)cccc2c1C | -
Cc1cn2nc(C(=O)NCc3ccc(Br)cc3)cc2c(N2CCCC2)n1 | 28µM
COc1ccc(-c2cc(N3CCCC(NC(=O)c4cc5ccccc5[nH]4)C3)n[nH]2)cc1 (stereo unspecified) | -
SMILES | KDM5B inh
Cc1ccc(CN2CCC(CNc3ccncn3)CC2)o1 | -
CCc1ccc(NC(=O)Nc2c(N3CCCC3)c3ccccc3oc2=O)cc1 | -
COCCCNC(=O)c1ccc2c(c1)n(Cc1cccc(F)c1)c(=O)c1ccnn12 | 28µM
CC(C)Cn1nc(C(=O)NCc2ccc(F)cc2)c2ccccc2c1=O | -
COP(=O)(OC)c1nc(-c2cccc([N+](=O)[O-])c2)oc1NCc1ccc(C)cc1 | -
O=C(NCCOc1ccccc1)c1cnc2n1CCN(Cc1ccccc1O)CC2 | -
Cc1ccccc1NC(=O)Cn1c(N2CCCCC2)nc(C)c(C)c1=O | -
Clc1ccccc1C1(c2ccnc(CC3CC3)n2)CCNCC1 | -
O=C(CSCc1cnn(-c2ccccc2)c1-n1cccc1)NCCc1ccccc1 | -
COc1ccc(NC(=O)CCc2nnc3ccc(NCc4ccccc4Cl)nn23)cc1 | -
COc1ccc(-c2nc(-c3nnn4c3COC(c3ccc(OC)cc3)C4)no2)cc1 (stereo unspecified) | -
COc1ccc(C)cc1-n1nnc(-c2nc(-c3ccncc3)no2)c1N | -
O=C(CN(Cc1ccco1)S(=O)(=O)c1ccccc1)N1CCN(C(=O)c2cccs2)CC1 | -
Cc1ccccc1NC(=O)CCC1CCCC1 | -
O=C(/C=C/c1cccs1)NC(=S)NNC(=O)c1ccccc1 | -
O=C1CCN(C(=O)C2CCC2)CCCC(C(=O)N2CCN(c3ccccn3)CC2)CCN1 (stereo unspecified) | 22.4µM
CCOc1ccc(NC(=O)c2cc(=O)c3ccccc3o2)cc1OCC | -
CC(/C=C/c1ccccc1)=N/Nc1ccc(F)cc1F | -
Cc1nc(-c2cccc(Cl)c2)n(Cc2nc(-c3ccc(OC(C)C)cc3)oc2C)c(=O)c1CCO | 11µM
O=C(c1ccccc1Cl)N1CCc2nc(-c3ccc(Cl)cc3)nc(-c3ccccc3)c2C1 | -
COc1ccc(C(=O)CSc2nnc(Nc3ccccc3OC)s2)c(OC)c1 | -
Cc1cc(C2CCC2)nc(N2C[C@@H](C)[C@@](C)(O)C2)n1 | 28µM
COC(=O)[C@@H]1Cc2c([nH]c3ccccc23)[C@H]2C[C@@H](NCCNC(C)=O)C[C@@H](c3ccc(C)cc3)N21 | 28µM
